Compound activity as filed in PubChem.
Most compounds without a hit are left out; they make up all but 1.8% or so of the library.
hERG WT inh = KCNH2 (human, wildtype) channel inhibition; Q12809; U2OS, BacMam KCNH2, thallium flux FluxOr; hits give low values; activity change, % at 1.84 µM; 0.37% of 340,000 active;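 active = maximum activity change below -70%; inconclusive = maximum activity change between -70% and -50%; inactive = maximum activity change above -50%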
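U2OS cells transduced with wild-type KCNH2 virus are loaded with FluxOr dye for 45 min, and thallium flux is measured in kinetic reads before and after stimulation buffer. Rate constants are normalized to DMSO controls.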
12-LOX inh = blocks human arachidonate 12S-lipoxygenase; purified 12hLO, xylenol orange hydroperoxide absorbance; 1.1% of 580,000 active; Potency, µM (highest dose often 108 µM), most hits filed as inhibitors; P18054
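Purified human 12hLO (150 nM final) in 25 mM Hepes, 0.01% Triton X-100, pH 7.0 was preincubated 15 min at room temperature with compound. Then 40 uM arachidonic acid was added, 30 min. Hydroperoxide was read by Fe-XO absorbance ratio 573/405 nm.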
AT treatment = potential ataxia-telangiectasia treatments restoring KAP-1 phosphorylation; F2112 A-T fibroblasts, KAP-1 phosphorylation AlphaLISA; neocarzinostatin DNA damage 30 min before lysis; Potency, µM (series often up to 57.5 µM), hits mostly activators; 0.19% of 320,000 active; note: nearly all actives have a fitted effect of over 45% in size
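hTERT-immortalized A-T patient fibroblasts (F2112), 500 cells/well in OPTI-MEM, 1% FBS, got compounds for 60 min, then NCS for 30 min at 37C. Lysates were then assayed for phospho-KAP-1 by AlphaLISA (anti-pKAP1 donor, anti-KAP1 acceptor beads), 6 hr at 25C.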
KCNH2 3.1 inh = blocks the human KCNH2 3.1 channel isoform | U2OS KCNH2 3.1, thallium flux FluxOr; hits give low values | 0.95% of 340,000 active | activity change, % (tested at about 1.8 µM);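 active = maximum activity change below -70%; inconclusive = maximum activity change from -70% to -50%; inactive = maximum activity change above -50%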;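 note: thallium influx rate constant from kinetic fluorescence after stimulation buffer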
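Thallium flux read-out: FluxOr dye with Red40 quencher in HBSS/HEPES, 45 min at RT. Rate constants from kinetic reads were normalized to positive and negative DMSO controls. Cells: U2OS virally expressing the 3.1 isoform.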
A number is an active result; – = inactive; ? = inconclusive; · = no result shown. Unless noted, calls come from the whole dose curve; as a rule, active = well fitted curve in the direction sought with a large enough effect; inconclusive = small, poorly fitted or top-dose-only effect, or another doubt; inactive = no such curve, though single readings can be large; an effect the other way counts as inactive or inconclusive.

SMILES | hERG WT inh | 12-LOX inh | AT treatment | KCNH2 3.1 inh
Cc1ccc(-n2c(=O)c3c(cc(C)n3C)n(CC(=O)Nc3ccc4c(c3)OCO4)c2=O)cc1 | · | – | · | ·
CCC(C)(C)C1CCc2c(sc(NC=O)c2C#N)C1 (stereo unspecified) | · | – | · | ·
S=C(Nc1nc2c(s1)CCCC2)NC1CC1 | – | 44.7µM | – | –
CC1=C[C@@H](CNc2ccccn2)[C@H](C(C)C)C[C@H]1Cc1nnc(-c2cncn2C)o1 | · | – | · | ·
COc1ccc(C(=O)Nc2ccc(NC(=O)c3cccs3)c(OC)c2)cc1Cl | – | – | – | -82.8
COCCOC(=O)c1c(C)n(S(=O)(=O)c2ccc(C)cc2)c2ccc(NS(=O)(=O)c3ccc(C)cc3)cc12 | · | – | · | ·
O=C(CN1CCCc2ccccc21)NC(=O)NCc1ccccc1 | – | – | – | –
COc1ccccc1Cc1c(-c2ccccc2)nc2c3ccccc3ccn12 | · | – | · | ·
O=C(O)c1ccc(/C=N/Nc2cccc(C(F)(F)F)c2)cc1 | – | 45µM | – | –
Cc1nc2c(sc(=S)n2Cc2ccco2)c(=O)n1CC(=O)Nc1ccc(F)cc1 | – | – | – | -86.6
Cc1cccc(NC(=O)C2(c3ccc(Br)cc3)CC2)n1 | · | – | · | ·
O=C(C[n+]1ccc2ccccc2c1)Nc1cc(C(F)(F)F)ccc1Cl | – | ? | – | -82.0
CC(C)NC(=O)N(C)C[C@H]1Oc2ccc(NC(=O)Nc3ccccc3)cc2C(=O)N([C@@H](C)CO)C[C@@H]1C | – | – | – | -145.1
Cc1ccc(-c2cc(C(=O)Nc3cccc(C#N)c3)c3ccccc3n2)o1 | · | 7.08µM | · | ·
CCN1C/C(=C\c2cccc([N+](=O)[O-])c2)C(=O)/C(=C/c2cccc([N+](=O)[O-])c2)C1 | – | – | 22µM | –
Cc1nnc(N2C(=O)C(O)=C(C(=O)c3ccco3)C2c2ccc(C(C)C)cc2)s1 (stereo unspecified) | – | 45µM | – | –
COc1ccc(NC(=O)Nc2ccc3c(c2)C(=O)N([C@H](C)CO)C[C@H](C)[C@@H](CN(C)S(=O)(=O)c2ccccc2)O3)cc1 | – | – | – | -96.6
CC(=O)c1cccc(NS(=O)(=O)N(C)C)c1 | – | – | – | –
CCOC(=O)C1=C(C)NC(=O)CC1C(=O)Nc1cc(Cl)cc(Cl)c1 (stereo unspecified) | · | 16µM | · | ·
Cc1ccc(-c2cc(-c3ccccc3)c(C#N)c(N)n2)o1 | – | 0.794µM | – | –
COc1ccc(/C=N/NC(=O)c2ccc(Cl)c(S(N)(=O)=O)c2)cc1OCC(N)=O | – | – | – | –
COC(=O)C1=C(C)N(c2cccc(C)c2)C(=S)NC1c1ccc(C)s1 (stereo unspecified) | · | 35µM | · | ·
CN(C)c1nc(=NCc2ccco2)ss1 | – | · | – | –
Fc1ccc(-c2[nH]ncc2CN2CCN(c3ccc(F)cc3)CC2)cc1 | – | – | – | –
CC(C)(C)C1CCC2(CC1)C(C(=O)c1ccc(F)cc1)C2(C#N)C#N (stereo unspecified) | · | – | · | ·
SMILES | hERG WT inh | 12-LOX inh | AT treatment | KCNH2 3.1 inh
O=C(c1cc(-c2ccc(Cl)s2)nc2ccccc12)N1CCCC1 | – | ? | · | –
COc1ccc(OC)c(CN2CCN(CC(=O)Nc3ccccc3C(=O)NC3CC3)CC2)c1 | -79 | – | – | -70
COc1ccc(N2CCN(CC(O)COc3ccc(C(C)C)c(C)c3)CC2)cc1 (stereo unspecified) | · | 15.8µM | · | ·
CC(=O)NC(C)c1ccc(Cl)c(Cl)c1 (stereo unspecified) | – | – | – | –
CCCn1cnnc1CNC(=O)CC1C(=O)NCCN1Cc1ccoc1 (stereo unspecified) | · | – | · | ·
Cc1cc(C)cc(NC(=S)Nc2ccc(Cl)c(Cl)c2)c1 | – | 40µM | – | –
CC(C)n1c(-c2ccc(C(C)(C)C)cc2)n[nH]c1=S | – | 15.8µM | – | –
C=CCNC(=O)C1=NN(c2c(F)c(F)cc(F)c2F)C(=O)CC1 | – | – | 7.1µM | –
COC(=O)C1=C(C)N(C)C(C)=C(C(=O)OC)C1c1ccccc1C(F)(F)F | · | – | · | ·
COc1cccc(OC)c1C(=O)Nc1ccc2oc(-c3cccnc3)nc2c1 | · | – | · | ·
O=C(Cc1ccc(Cl)cc1)N1CCN(c2ccccc2O)CC1 | · | 31.6µM | · | ·
S=c1[nH]nc(-c2cccnc2)n1C1CCCCC1 | – | – | – | –
CC(CCN1C(Nc2ccccc2)=NC[C@@H]1Cc1ccccc1)c1ccccc1 (stereo partly specified) | – | – | – | -82
CCSc1nnc2n(C)c(=O)c3c(n12)-c1ccccc1CC31CCCCC1 | · | – | · | ·
CCCNC(=O)N1CCC(Oc2ccccc2)C1 (stereo unspecified) | · | – | · | ·
O=C(O)c1ccccc1-c1ccccc1C(=O)Nc1ccc(-c2nc3cc(Cl)ccc3o2)cc1 | – | 45µM | – | –
COc1ccc(C(=O)C(Br)C(=O)c2ccc(OC)cc2)cc1 | · | 6.31µM | · | ·
Clc1cccc(Nc2nc(NC3CCCC3)nc3c2cnn3-c2ccccc2)c1 | · | – | · | ·
COc1ccc(-c2cc(C(F)(F)F)nc(SCC(=O)NCc3cnn(C)c3C)n2)cc1OC | -174 | – | – | –
C[C@H](CO)N1C[C@H](C)[C@@H](CN(C)S(=O)(=O)c2ccc(F)cc2)Oc2c(NC(=O)NC3CCCCC3)cccc2C1=O | – | – | – | –
CCCCOc1ccc(NC(=O)c2cccc(Cl)c2)c2cccnc12 | · | – | · | ·
CC(/C=C/c1ccccc1)=N\NC(N)=S | – | 11µM | – | –
CCC(c1cccs1)N1C(=O)[C@H]2CN(S(=O)(=O)c3cccc(Cl)c3)C[C@H]2C1=O (stereo partly specified) | · | 32µM | · | ·
CN(C)c1ncc(CN2CCC(CO)(CCCc3ccccc3)CC2)s1 | – | – | – | –
Nc1nc(NCCc2ccc(F)cc2)c2[nH]cnc2n1 | · | – | · | ·
SMILES | hERG WT inh | 12-LOX inh | AT treatment | KCNH2 3.1 inh
COc1cccc(CNC(=O)c2ccc(CS(=O)Cc3ccc(Cl)cc3)o2)c1 (stereo unspecified) | · | – | · | ·
CCc1noc(COc2ccc3c(CC)cc(=O)oc3c2)n1 | · | – | · | ·
CCCn1c(N)c(N(CCOC)C(=O)c2cccnc2OCC)c(=O)[nH]c1=O | · | 15.8µM | · | ·
CCOC(=O)C1(CC2CC2)CCN(Cc2ccc(OC)cc2F)CC1 | – | – | – | -107.5
COCCNC(=O)c1ccc(CN2CCOCC2)cc1 | -133 | – | – | –
CCC(C)NC(=O)C(NC(=O)c1cccc(OC)c1)C1CCN(C(=O)CC(C)(C)C)CC1 (stereo unspecified) | · | – | · | ·
Cc1ccc(C)c(-c2csc(Nc3ccc(S(=O)(=O)Nc4nc(C)cc(C)n4)cc3)n2)c1 | · | 44.7µM | · | ·
N#C/C(=C/c1cccc(C#N)c1)C(=O)c1c[nH]c2cc(F)ccc12 | · | 11.2µM | · | ·
CN1CCN(C(=O)c2cccnc2-c2nc3ccccc3s2)CC1 | · | 32µM | · | ·
Clc1cccc(OCCN2CCCC2)c1 | – | – | – | –
CC(=S)/C=C1\Sc2ccccc2N1C | – | 10µM | – | –
Cc1ccc(/C=N/NC(=O)CC#N)cc1 | · | – | · | ·
